Screening results (PubChem)
Shiga toxin inh: inhibitors of Shiga toxin in Vero cells | Vero cells, Shiga toxin protein synthesis inhibition reporter | inhibition, % at 38.7 µM | hit rate 9.2% among 290,000; in the data active = inhibition mostly above about 28%, no sharp cut-off; inactive = mostly below about 43%; also: 0% is about no effect
Cycloheximide cs: counter-screen for Shiga toxin inhibitors: cycloheximide protein synthesis inhibition. AID 2314. cell reporter, cycloheximide protein synthesis inhibition counterscreen. hit rate 12% among 300,000. max response, %; in the data active = max response mostly above about 13%, no sharp cut-off; inactive = mostly below about 14%; also: read at 38.3 µM for the half of the compounds with a filed dose; 0% is about no effect
SARS PLpro yeast: SARS-CoV PLP inhibition in yeast. S. cerevisiae expressing SARS-CoV PLpro, growth rescue. hit rate 0.19% among 330,000. AID 485353. Potency, µM (top dose mostly 32.9 µM), without a hit: at the top dose activity, positive = growth rescue, hits mostly activators; also: potency is read from the fitted curve at half-maximal effect; 0% is about no effect; nearly all actives have a fitted effect of over 55% in size
NS1 function inh: blocks influenza NS1 protein function; Potency, µM (top dose mostly 46.1 µM), without a hit: at the highest dose activity, positive = more growth; hit rate 0.4% among 270,000; AID 2326; also: potency is read from the fitted curve at half-maximal effect; actives are rising curves; nearly all actives have a fitted effect of over 50% in size
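Read-out: OD600 growth recovery of NS1-expressing budding yeast. Cells grown overnight at 30C in -URA glucose medium, washed, resuspended and diluted 1:100 in 2% galactose assay medium, pH 6.0. Same strain lacking NS1 served as positive control.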
Numbers without * were called inactive; [ ] = remark or other dose. In the library only some 12% were active in any assay of this set; here they are far more common. Unless noted, calls follow the shape of the full dose curve.

What do the screens show for `Cc1ccc(-c2nc3ccccc3n2C)o1`?
Shiga toxin inh: 74*; Cycloheximide cs: 57*; SARS PLpro yeast: -29%; NS1 function inh: -120%

How did Cc1nc(NCCc2ccc(O)cc2)c2nnn(Cc3ccccc3)c2n1 do in these assays?
Shiga toxin inh: 1; Cycloheximide cs: -2; SARS PLpro yeast: -10%; NS1 function inh: 2%

Results for O=C(CCN1C(=O)/C(=C/c2ccccc2Cl)SC1=S)Nc1cccnc1 ?
Shiga toxin inh: 17; Cycloheximide cs: 11; SARS PLpro yeast: -2%; NS1 function inh: -3%

How did N/C(=N\OC(=O)c1ccc(Cl)cc1Cl)c1cccnc1 do in these assays?
Shiga toxin inh: 91*; Cycloheximide cs: 35*; SARS PLpro yeast: -1%; NS1 function inh: -7%

What do the screens show for `Cc1cc(C(=O)CSc2ccc(F)cc2)cc(C)c1O`?
Shiga toxin inh: 61*; Cycloheximide cs: 35*; SARS PLpro yeast: -2%; NS1 function inh: -9%

How did N#CC1=C(N)N(c2ccccc2)C(c2ccccc2)C1(C#N)C#N (stereo not drawn) do in these assays?
Shiga toxin inh: 5; Cycloheximide cs: 14; SARS PLpro yeast: 8%; NS1 function inh: -2%

How did O=C(CCNS(=O)(=O)c1c(Cl)cccc1Cl)N1CCCC1 do in these assays?
SARS PLpro yeast: 0%

How did CC(C)(C)c1ccc(C(=O)O/N=C(\N)c2ccccn2)cc1 do in these assays?
Shiga toxin inh: -6; Cycloheximide cs: -4; SARS PLpro yeast: -11%; NS1 function inh: -51%

What do the screens show for `COc1cc(CNCCc2c[nH]c3ccccc23)ccc1OCc1ccc(F)cc1`?
Shiga toxin inh: -3; Cycloheximide cs: -2; SARS PLpro yeast: -12%; NS1 function inh: 2%

How did CC(C)OCCCNC(=O)CCc1nc(-c2ccccc2)no1 do in these assays?
Shiga toxin inh: -10; Cycloheximide cs: -5; SARS PLpro yeast: -4%; NS1 function inh: -4%

How did CCC1Sc2ccc(S(=O)(=O)CCC(=O)Nc3cccc(Br)c3)cc2NC1=O (stereo not drawn) do in these assays?
Shiga toxin inh: 2; Cycloheximide cs: 9; SARS PLpro yeast: -4%; NS1 function inh: -6%

Results for C(=N\Nc1nc(-c2ccccc2)cs1)/c1ccco1 ?
Shiga toxin inh: 61*; Cycloheximide cs: 38*; SARS PLpro yeast: -50%; NS1 function inh: 1%

How did N#CC1=C2C=Cc3ccccc3N2CCCC1=O do in these assays?
Shiga toxin inh: 45*; Cycloheximide cs: 33*; SARS PLpro yeast: -4%; NS1 function inh: -4%

How did NC(=O)Cc1nc(-c2ccc(F)cc2)cs1 do in these assays?
Shiga toxin inh: 12; Cycloheximide cs: -2; SARS PLpro yeast: -1%; NS1 function inh: 1%

How did C[C@@H]1CCCN(CP(=O)(c2ccccc2)c2ccccc2)C1 do in these assays?
NS1 function inh: 3%

What do the screens show for `N/C(=N\OC(=O)c1ccc(Br)o1)c1ccccn1`?
Shiga toxin inh: 61*; Cycloheximide cs: 26*; SARS PLpro yeast: -21%; NS1 function inh: -34%

Results for CC(C)C(O)(CC#CCN1CCCC1)c1ccccc1 (stereo not drawn) ?
Shiga toxin inh: -15; Cycloheximide cs: -8; SARS PLpro yeast: 4%

Results for CCS(=O)(=O)N1CCN(c2ccccn2)CC1 ?
Shiga toxin inh: -11; Cycloheximide cs: 0; SARS PLpro yeast: -15%; NS1 function inh: -2%

What do the screens show for `CN(Cc1nc2ccccc2c(=O)[nH]1)CC(O)COCc1ccco1` (stereo not drawn)?
Shiga toxin inh: -2; Cycloheximide cs: 17; SARS PLpro yeast: 2%; NS1 function inh: 5%

Results for COc1ccc(CNC(=O)C(c2ccc(C)o2)N(Cc2cccs2)C(=O)Cc2cccs2)cc1 (stereo not drawn) ?
Shiga toxin inh: -7; Cycloheximide cs: 13; SARS PLpro yeast: 0%; NS1 function inh: 7%[9.22 µM]

How did Cc1ccc2nc(NCCc3ccc(Cl)cc3)c3nncn3c2c1 do in these assays?
Shiga toxin inh: 6; Cycloheximide cs: -1; SARS PLpro yeast: -1%; NS1 function inh: -5%

Results for O=C(CN(C(=O)CCC(=O)Nc1ccccn1)c1ccc(F)cc1)NCCc1ccccc1 ?
Shiga toxin inh: -2; Cycloheximide cs: -4; SARS PLpro yeast: -1%; NS1 function inh: -3%

How did COc1cccc(CN(C)C(=O)CCC(=O)c2cc(Br)ccc2OC)c1 do in these assays?
SARS PLpro yeast: 5%

Results for COc1ccc(NC(C)=O)cc1S(=O)(=O)Nc1ccccc1C(=O)NCCc1ccccc1 ?
Shiga toxin inh: 89*; Cycloheximide cs: 44*; SARS PLpro yeast: 1%; NS1 function inh: -1%

What do the screens show for `O=C(Nc1nnc(SCC(=O)N2CCCc3ccccc32)s1)c1ccc2ccccc2c1`?
Shiga toxin inh: 58*; Cycloheximide cs: 37*; SARS PLpro yeast: 16%; NS1 function inh: inconclusive

How did CCCOC1CCCN(C(=O)CCc2nnc(-c3ccc4c(c3)OCO4)o2)C1 (stereo not drawn) do in these assays?
Shiga toxin inh: 117*; Cycloheximide cs: 46*; SARS PLpro yeast: 2%; NS1 function inh: -11%

Results for Cn1c(-c2ccc(Br)o2)nc2cc(Br)ccc21 ?
Shiga toxin inh: 104*; Cycloheximide cs: 52*; SARS PLpro yeast: -2%; NS1 function inh: -84%

Results for COc1cccc2c1C(=O)c1c(O)c3c(c(O)c1C2=O)C[C@@](O)(C(=O)CO)C[C@@H]3OC1C[C@@H](N)[C@H](O)[C@H](C)O1 (stereo partly drawn) ?
Shiga toxin inh: 18; Cycloheximide cs: 1

What do the screens show for `O=C1NC(=O)C(=Cc2ccc(-c3ccc(F)cc3O)o2)C(=O)N1`?
Shiga toxin inh: 17; Cycloheximide cs: 14*; SARS PLpro yeast: 7%; NS1 function inh: 5%

Results for C#CCn1c(=NC(=O)c2cc(-c3cccs3)nc3ccccc23)sc2cc(S(N)(=O)=O)ccc21 ?
Shiga toxin inh: -12; Cycloheximide cs: -3; SARS PLpro yeast: 9%; NS1 function inh: inconclusive

How did COc1cccc(C(=O)OCCN2CCOCC2)c1 do in these assays?
Shiga toxin inh: 21*; Cycloheximide cs: 16; SARS PLpro yeast: 0%; NS1 function inh: 4%

How did CC(=O)N(c1nc(/C=C\C(=O)O)cs1)c1ccccc1F do in these assays?
Shiga toxin inh: 2; Cycloheximide cs: -2; SARS PLpro yeast: -7%; NS1 function inh: inconclusive

How did CCc1ccc(C(=O)NNc2ccc(F)cc2)cc1 do in these assays?
Shiga toxin inh: 41*; Cycloheximide cs: 14; SARS PLpro yeast: -2%; NS1 function inh: -46%

How did CCC1(CC)Cc2ccccc2C(C2=C(O)CC(C)(C)CC2=O)=N1 do in these assays?
Shiga toxin inh: -9; Cycloheximide cs: -2; SARS PLpro yeast: 21%; NS1 function inh: 11%

How did C=CCc1cccc(CNc2cnc3ccccc3c2)c1O do in these assays?
Shiga toxin inh: 20*; Cycloheximide cs: 17*; SARS PLpro yeast: -10%; NS1 function inh: 4%

What do the screens show for `CCCNC(=O)c1cc(-c2ccco2)on1`?
Shiga toxin inh: 120*; Cycloheximide cs: 49*; SARS PLpro yeast: -20%; NS1 function inh: -5%

How did O=C(Nc1nc2ccccc2[nH]1)C1CC(=O)N(c2ccc3c(c2)OCCO3)C1 (stereo not drawn) do in these assays?
Shiga toxin inh: 42; Cycloheximide cs: 28*; SARS PLpro yeast: -2%; NS1 function inh: -2%

How did Cc1ccc(-n2nc(-c3ccccc3)cc2Nc2ccccc2N)cc1 do in these assays?
Shiga toxin inh: 4; Cycloheximide cs: -2; SARS PLpro yeast: -31%; NS1 function inh: inconclusive
